The results in this text go back to PubChem BioAssay (NCATS).

Assay [1] in a line: P-glycoprotein substrates identified in KB-3-1 adenocarcinoma cell line, qHTS therapeutic library screen (AID 1346986). Further: nearly all actives have a fitted effect of over 60% in size.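 Further: potency means the concentration at half of the fitted maximal effect; potency is for cytotoxicity meaning loss of cell viability.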 The procedure, abridged:
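In 1536-well format, 500 cells/well received pinned compound titrations and were incubated 72 h, 5% CO2. Viability was read by CellTiter-Glo; cytotoxic if AC50 < 10 uM and efficacy >50%.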

Assay [2] can be described thus: P-glycoprotein substrates identified in KB-8-5-11 adenocarcinoma cell line, qHTS therapeutic library screen (AID 1346987). Further: nearly all actives have a fitted effect of over 65% in size. Further: potency means the concentration at half of the fitted maximal effect. An outline of the steps:
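Luminescence from CellTiter-Glo, read 5 min after addition, quantified survival of KB-8-5-11 (P-gp-overexpressing) cells exposed to compounds for 72 h. AC50 was derived from concentration-response curves.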

Assay [3] can be described thus: Primary qHTS for inhibitors of nuclear receptor binding SET domain protein 2 (NSD2) in an isogenic RCH-ACV NSD2 p.E1099K mutant (9B) (AID 1645876). Further: nearly all actives have a fitted effect of over 70% in size. Further: potency means the concentration at half of the fitted maximal effect.
Assay [4] in a line: Primary qHTS for inhibitors of nuclear receptor binding SET domain protein 2 (NSD2) in an RCH-ACV wild type WT cells (2C) (AID 1645877). Further: nearly all actives have a fitted effect of over 70% in size. Further: potency means the concentration at half of the fitted maximal effect.
Assay [5] concerns the target Glutathione peroxidase 1 (Homo sapiens) (UniProt P07203). In words: Primary qHTS Assay for Inhibitors of Recombinant Selenoprotein Glutathione Peroxidase 1 (GPX1) (AID 1845191). Further: nearly all actives have a fitted effect of over 65% in size. Further: potency means the concentration at half of the fitted maximal effect. The procedure, abridged:
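GR-coupled readout: NADPH consumption tracked by fluorescence, ex 340/em 450 nm, at t=0 and after 15 min at RT. Final mix 10 nM GPX1, 1 mM GSH, 0.5 mM CHP, 0.5 mM NADPH, 100 nM GR, 0.01% BSA, following 30 min enzyme–compound preincubation.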

Assay [6] concerns the target Catechol O-methyltransferase (Homo sapiens) (UniProt P21964). In words: Confirmatory Screen for Target Class Profiling of Small Molecule Inhibitors of Methyltransferases (AID 1745852; calls by dose curve; further: potency means the concentration at half of the fitted maximal effect; on activity change, negative = inhibition: on the % scale 0 is the no-effect control and ±100 the full control effect). As to conditions: MTase-Glo luminescence, SAH detection, recombinant enzyme; measured here: COMT max response; stronger effect = lower value.
Assay [7] has as its target Guanidinoacetate N-methyltransferase (Homo sapiens) (UniProt Q14353). The assay is described as above. The following applies: activity change, negative = inhibition: at 57.3 µM (top of the series) unless noted.
The target of assay [8] is Nicotinamide N-methyltransferase (Homo sapiens) (UniProt P40261). The description is as above. The following applies: MTase-Glo luminescence, SAH detection, recombinant enzyme; measured here: NNMT max response; stronger effect = lower value.
Assay [9] concerns the target Phenylethanolamine N-methyltransferase (Homo sapiens) (UniProt P11086). The assay is described as above. As to conditions: MTase-Glo luminescence, SAH detection, recombinant enzyme; measured here: PNMT max response; stronger effect = lower value.
Assay [10] can be described thus: NCATS anti-infectives library activity on HEK293 viability as a counter-qHTS vs the C. elegans viability qHTS (AID 1745854).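 Further: HEK293 cells exposed to compounds for 24 hr before the viability read; on the % scale 0 is the no-effect control and ±100 the full control effect.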 The procedure, abridged:
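Counter-screen for cytotoxicity: HEK293, 24 hr, 37C, compounds up to 41.7 uM final (a dilution series, 1:5). Readout CellTiter-Glo luminescence, 10 min RT. Digitonin control, 83.3 uM final.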

Assay [11] is described as follows: qHTS drug screen for cell cycle checkpoint inhibitors in PARPi-resistant BRCA-mutant ovarian cancer cell lines. (AID 1963452; calls by dose curve). As to conditions: PEO1/OlaR viability, CellTiter-Glo luminescence, 96 h, stronger effect = lower value. An outline of the steps: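 PEO1, PEO4 and PEO1/OlaR ovarian cancer cells, 600 per well, exposed 96 h at 37C to a dilution series. Viability read by CellTiter-Glo luminescence, normalized to DMSO and empty wells; activity summarized as Z-AUC.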

Results filed as inconclusive are left out. Activity calls are given as the source filed them. Unless noted, the call rests on the fitted dose curve; in most records, active means well fitted curve in the direction sought with a large enough effect; inconclusive means small, poorly fitted or top-dose-only effect, or another doubt; inactive means no such curve, though single readings can be large; an effect the other way counts as inactive or inconclusive.

Catechol O-methyltransferase (Homo sapiens), sequence (P21964 whole entry, looked up): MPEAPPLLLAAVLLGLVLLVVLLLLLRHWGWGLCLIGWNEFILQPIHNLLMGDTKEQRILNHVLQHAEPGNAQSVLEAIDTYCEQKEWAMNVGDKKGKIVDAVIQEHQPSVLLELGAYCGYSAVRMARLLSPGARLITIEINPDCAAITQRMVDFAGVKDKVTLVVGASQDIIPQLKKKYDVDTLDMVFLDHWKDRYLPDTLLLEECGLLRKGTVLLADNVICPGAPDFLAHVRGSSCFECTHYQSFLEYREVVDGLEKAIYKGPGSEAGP
Glutathione peroxidase 1 (Homo sapiens), sequence (P07203 whole entry, looked up): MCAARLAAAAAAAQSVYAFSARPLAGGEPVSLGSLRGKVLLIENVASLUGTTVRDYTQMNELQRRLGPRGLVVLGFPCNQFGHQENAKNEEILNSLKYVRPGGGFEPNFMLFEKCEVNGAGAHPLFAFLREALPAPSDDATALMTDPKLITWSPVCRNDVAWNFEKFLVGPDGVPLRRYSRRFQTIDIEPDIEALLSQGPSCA
Nicotinamide N-methyltransferase (Homo sapiens), sequence (P40261 whole entry, looked up): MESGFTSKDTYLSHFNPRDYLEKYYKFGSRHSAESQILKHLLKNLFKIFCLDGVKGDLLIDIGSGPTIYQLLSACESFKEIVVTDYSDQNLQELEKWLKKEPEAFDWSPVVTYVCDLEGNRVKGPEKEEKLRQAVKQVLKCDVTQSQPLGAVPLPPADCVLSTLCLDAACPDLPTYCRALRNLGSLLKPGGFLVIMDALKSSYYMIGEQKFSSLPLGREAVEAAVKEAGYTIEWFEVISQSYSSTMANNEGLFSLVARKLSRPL
Phenylethanolamine N-methyltransferase (Homo sapiens), sequence (P11086 whole entry, looked up): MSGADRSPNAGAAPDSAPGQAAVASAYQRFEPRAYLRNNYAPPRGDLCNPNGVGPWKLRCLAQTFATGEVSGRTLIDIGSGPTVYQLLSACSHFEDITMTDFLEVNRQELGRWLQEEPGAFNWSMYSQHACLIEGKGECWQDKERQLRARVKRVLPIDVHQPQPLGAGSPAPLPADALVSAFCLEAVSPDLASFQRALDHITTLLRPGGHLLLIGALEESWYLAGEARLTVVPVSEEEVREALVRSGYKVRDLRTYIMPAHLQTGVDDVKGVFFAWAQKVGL

With `O=C1c2ccccc2-c2c(NCCc3ccccc3)c(=O)[nH]c3cccc1c23`, the Potency in assay [1] is 1.03 µM (active); in [2] it was 1.16 µM (active); in [3], 5.17 µM (active); in assay [4], 4.61 µM (active). In addition, in assay [5], the Potency entry is “inactive”.
For `Cc1c(-c2ccnc(Nc3cc(Br)cc(C(F)(F)F)c3)n2)sc(=O)n1C`, in that order: “inactive”, “inactive”, 5.8 µM (active), 4.11 µM (active) and “inactive”.
Regarding `Cc1cc(C)c(/C=C2\C(=O)Nc3ccc(Cl)cc32)[nH]1`, the Potency result in assay [1], in [2], in assay [3], in assay [4] and in assay [5] was “inactive” throughout.
On to `Oc1cccc(Nc2ccnc3cc(-c4cccc(CN5CCOCC5)c4)sc23)c1`, for which the Potency in assay [1] was 7.31 µM (active); in assay [2], 8.2 µM (active); in [3], 1.64 µM (active); in assay [4] it was 1.46 µM (active). In addition, in assay [5], the Potency entry was “inactive”.
Take `C[C@]1(C(=O)Nc2ccc(F)nc2)CCCN1c1nc(Nc2cc(C3CC3)[nH]n2)c2cccn2n1`: the Potency is 2.06 µM (active) in [1], 2.91 µM (active) in assay [2], 1.84 µM (active) in assay [3] and 0.92 µM (active) in assay [4].
Take `O=C(NCCO)c1cc(C(=O)NCCO)cc(C(=O)NCCO)c1`: the Potency result in [1], in assay [2], in assay [3], in [4] and in assay [5] was “inactive” throughout.
Take `Oc1cc(CNC(=S)/C=C/c2cc(O)c(O)c(Br)c2)cc(O)c1O`: the Potency in [1] is 7.31 µM (active); in [2], 7.31 µM (active); in assay [3], 1.16 µM (active); in assay [4], 1.03 µM (active); in assay [5] it was 8.06 µM (active). Also, the activity in assay [6] is -46.2%; in assay [8], -0.986%; in assay [9], -0.984%. For the same molecule, in assay [7], the activity change, negative = inhibition is -4.79%.
For `CCCCCCCCCCCCCC#CC(=O)[C@@H]1COC(C)(C)N1C(=O)OC(C)(C)C`, the Potency entry in assay [1], in assay [2] and in assay [5] was “inactive” in each case. Also, the Potency is 13 µM (active) in [3] and 16.4 µM (active) in assay [4].
As to `Cc1ccc(Cl)cc1NC(=O)c1nc[nH]c1C(=O)Nc1nc2ccccc2[nH]1`, the Potency result in assay [1], in [2], in [3], in assay [4] and in assay [5] was “inactive” each time.
For the molecule `CCN(CC)CCNc1ccc2ncn3c4ccc(O)cc4c(=O)c1c23`, the Potency is 1.3 µM (active) in assay [1], 1.3 µM (active) in [2], 0.0651 µM (active) in assay [3] and 0.058 µM (active) in assay [4]. Also, the Potency result in assay [5] is “inactive”.
As for `C[C@@H](Oc1cc(-n2cnc3ccc(OC4CCN(C)CC4)cc32)sc1C(N)=O)c1ccccc1Cl`, the Potency is 0.0184 µM (active) in assay [1]; 0.461 µM (active) in [2]; 0.0411 µM (active) in assay [3]; 0.058 µM (active) in assay [4]; 8.57 µM (active) in assay [7]. For the same molecule, the activity was -96.8% in assay [6], -85.5% in assay [8] and -96.2% in assay [9]. For the same molecule, the Potency result in assay [5] was “inactive”.
Consider `CN[C@H]1CCN(C(=O)c2ccc(Nc3ncc(F)c(-c4cnc(C)n4C(C)C)n3)cc2)C1`, for which the Potency is 0.058 µM (active) in assay [1], 6.51 µM (active) in assay [2], 0.092 µM (active) in assay [3] and 0.116 µM (active) in assay [4]. The Potency entry in assay [5] was “inactive”.
Turning to `CC(C)C(=O)OC[C@@]1(N=[N+]=[N-])O[C@@H](n2ccc(N)nc2=O)[C@H](OC(=O)C(C)C)[C@@H]1OC(=O)C(C)C`, the Potency entry in assay [1], in [2], in [3] and in assay [4] was “inactive” in each case. For the same molecule, in assay [10], the outcome was “inactive”.
Regarding `O=C(Nc1cccc(Nc2nccc(Nc3cccc(C(F)(F)F)c3)n2)c1)C1CC1`, the Potency is 5.8 µM (active) in assay [1], 5.8 µM (active) in assay [2], 3.66 µM (active) in [3] and 2.59 µM (active) in assay [4]. In addition, the Potency entry in assay [5] is “inactive”.
Consider `O=C1NC(=O)C(c2c[nH]c3ccccc23)=C1c1c[nH]c2ccccc12`, for which the Potency entry in assay [1], in assay [2] and in assay [5] was “inactive” each time. The Potency in assay [3] is 18.6 µM (active); in assay [4], 20.9 µM (active); in assay [7], 30.6 µM (active). The activity in [6] was -38.2%; in assay [8] it was -39.6%; in [9] it was -46.7%. For the same molecule, the Z-AUC was 1.34 (inactive) in assay [11], 0.607 in [11] (measured here: PEO1 parental Z-AUC) and 0.134 in [11] (measured here: PEO4 Z-AUC).
As to `CCN(CC)CCNC(=O)c1c(C)[nH]c(/C=C2\C(=O)Nc3ccc(Cl)cc32)c1C`, the Potency in assay [1] was 16.4 µM (active); in assay [2], 18.4 µM (active); in [3], 2.59 µM (active); in [4] it was 2.91 µM (active). Moreover, the Potency result in assay [5] was “inactive”.
As to `CC1=CC(=O)C(C(C)C)=CC1=O`, the Potency result in assay [1], in assay [2] and in assay [5] was “inactive” throughout. The Potency in [3] was 14.6 µM (active); in [4] it was 6.51 µM (active).
In the case of `O=C1NCCSc2c1sc1ccc(O)cc21`, the Potency is 6.51 µM (active) in assay [1], 10.3 µM (active) in assay [2], 5.8 µM (active) in [3] and 3.66 µM (active) in assay [4]. Further, the Potency result in assay [5] is “inactive”.
For `Nc1nc(N)c2nc(-c3cccc(O)c3)cnc2n1`, the Potency in assay [1] is 5.8 µM (active); in assay [2], 7.31 µM (active); in [3], 1.64 µM (active); in assay [4], 1.46 µM (active). In addition, the Potency entry in assay [5] was “inactive”.
For `OCC(O)CCO/N=C1/C(c2c(O)[nH]c3ccccc23)=Nc2ccccc21` (centres undefined), in that order: 14.6 µM (active), 16.4 µM (active), 2.59 µM (active), 2.59 µM (active) and “inactive”.
Take `CC(C)C(=O)OC[C@H]1O[C@@H](n2ccc(N)nc2=O)[C@](C)(F)[C@@H]1OC(=O)C(C)C`: the Potency result in assay [1], in [2], in assay [3] and in assay [4] was “inactive” each time. Also, the outcome in assay [10] is “inactive”.
For `OC[C@H]1O[C@@H](O[C@@H]2OC=C[C@H]3[C@H](O)[C@@H]4O[C@]4(CO)[C@@H]23)[C@H](O)[C@@H](O)[C@@H]1O`, the Potency entry in [1], in assay [2], in [3] and in [4] was “inactive” each time. Moreover, in [10], the outcome is “inactive”.
In the case of `BrC1C(Br)C(Br)C(Br)C(Br)C1Br` (centres undefined), the Potency result in assay [1], in [2], in [3], in assay [4] and in assay [5] was “inactive” throughout.
As for `O=S(=O)(/N=C/c1c(O)ccc2ccccc12)c1cccs1`, the Potency entry in assay [1], in [2], in assay [3], in assay [4] and in assay [5] was “inactive” in each case.
Consider `Oc1cccc(-c2nc(N3CCOCC3)c3sccc3n2)c1`, for which the Potency in assay [1] is 5.17 µM (active); in assay [2] it was 4.61 µM (active); in assay [3], 1.3 µM (active); in assay [4], 1.16 µM (active). Also, the Potency result in assay [5] is “inactive”.
